Laboratory results reported in PubChem BioAssay.
Calls of active or inactive are those of the source.

Tests used:
[1] = binders of probe aFSTL3 on microarray, primary screen, stem cell growth factor project, biochemical, small-molecule microarray, fluorescence 635/667 (AID 1064); settings: higher = more signal;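 note: measures binding of the biotinylated anti-FSTL3 antibody to printed compounds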
[2] = binders from COS7 lysate, DM2A8 probe, primary screen, torsin A project, cell lysate, small-molecule microarray, fluorescence 635/667 (AID 1065); settings: higher = more signal, COS7 lysate expressing mutant human TOR1A
[3] = binders of probe aFGF2 on microarray, primary screen, stem cell growth factor project, biochemical, small-molecule microarray, fluorescence 635/667 (AID 1067); settings: higher = more signal;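 note: measures binding of biotinylated aFGF2 protein to printed compounds on slides; z-score merges feature fluorescence and signal-to-noise across triplicate slides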
[4] = binders of probe aFGF10 on microarray, primary screen, stem cell growth factor project, biochemical, small-molecule microarray, fluorescence 635/667 (AID 1071); settings: higher = more signal;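 note: score merges 667 nm spot intensity and signal to noise from triplicate slides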
[5] = biological target: Neurogenic locus notch homolog protein 2 (Homo sapiens) (UniProt Q04721); assay: Notch2 binders on small-molecule microarrays, primary screen, biochemical, small-molecule microarray, 635 nm fluorescence, stem cell growth factors (AID 1073); settings: Notch2 binding, higher = more signal
Chain of Neurogenic locus notch homolog protein 2 (Homo sapiens) (Q04721 whole entry, looked up, canonical isoform): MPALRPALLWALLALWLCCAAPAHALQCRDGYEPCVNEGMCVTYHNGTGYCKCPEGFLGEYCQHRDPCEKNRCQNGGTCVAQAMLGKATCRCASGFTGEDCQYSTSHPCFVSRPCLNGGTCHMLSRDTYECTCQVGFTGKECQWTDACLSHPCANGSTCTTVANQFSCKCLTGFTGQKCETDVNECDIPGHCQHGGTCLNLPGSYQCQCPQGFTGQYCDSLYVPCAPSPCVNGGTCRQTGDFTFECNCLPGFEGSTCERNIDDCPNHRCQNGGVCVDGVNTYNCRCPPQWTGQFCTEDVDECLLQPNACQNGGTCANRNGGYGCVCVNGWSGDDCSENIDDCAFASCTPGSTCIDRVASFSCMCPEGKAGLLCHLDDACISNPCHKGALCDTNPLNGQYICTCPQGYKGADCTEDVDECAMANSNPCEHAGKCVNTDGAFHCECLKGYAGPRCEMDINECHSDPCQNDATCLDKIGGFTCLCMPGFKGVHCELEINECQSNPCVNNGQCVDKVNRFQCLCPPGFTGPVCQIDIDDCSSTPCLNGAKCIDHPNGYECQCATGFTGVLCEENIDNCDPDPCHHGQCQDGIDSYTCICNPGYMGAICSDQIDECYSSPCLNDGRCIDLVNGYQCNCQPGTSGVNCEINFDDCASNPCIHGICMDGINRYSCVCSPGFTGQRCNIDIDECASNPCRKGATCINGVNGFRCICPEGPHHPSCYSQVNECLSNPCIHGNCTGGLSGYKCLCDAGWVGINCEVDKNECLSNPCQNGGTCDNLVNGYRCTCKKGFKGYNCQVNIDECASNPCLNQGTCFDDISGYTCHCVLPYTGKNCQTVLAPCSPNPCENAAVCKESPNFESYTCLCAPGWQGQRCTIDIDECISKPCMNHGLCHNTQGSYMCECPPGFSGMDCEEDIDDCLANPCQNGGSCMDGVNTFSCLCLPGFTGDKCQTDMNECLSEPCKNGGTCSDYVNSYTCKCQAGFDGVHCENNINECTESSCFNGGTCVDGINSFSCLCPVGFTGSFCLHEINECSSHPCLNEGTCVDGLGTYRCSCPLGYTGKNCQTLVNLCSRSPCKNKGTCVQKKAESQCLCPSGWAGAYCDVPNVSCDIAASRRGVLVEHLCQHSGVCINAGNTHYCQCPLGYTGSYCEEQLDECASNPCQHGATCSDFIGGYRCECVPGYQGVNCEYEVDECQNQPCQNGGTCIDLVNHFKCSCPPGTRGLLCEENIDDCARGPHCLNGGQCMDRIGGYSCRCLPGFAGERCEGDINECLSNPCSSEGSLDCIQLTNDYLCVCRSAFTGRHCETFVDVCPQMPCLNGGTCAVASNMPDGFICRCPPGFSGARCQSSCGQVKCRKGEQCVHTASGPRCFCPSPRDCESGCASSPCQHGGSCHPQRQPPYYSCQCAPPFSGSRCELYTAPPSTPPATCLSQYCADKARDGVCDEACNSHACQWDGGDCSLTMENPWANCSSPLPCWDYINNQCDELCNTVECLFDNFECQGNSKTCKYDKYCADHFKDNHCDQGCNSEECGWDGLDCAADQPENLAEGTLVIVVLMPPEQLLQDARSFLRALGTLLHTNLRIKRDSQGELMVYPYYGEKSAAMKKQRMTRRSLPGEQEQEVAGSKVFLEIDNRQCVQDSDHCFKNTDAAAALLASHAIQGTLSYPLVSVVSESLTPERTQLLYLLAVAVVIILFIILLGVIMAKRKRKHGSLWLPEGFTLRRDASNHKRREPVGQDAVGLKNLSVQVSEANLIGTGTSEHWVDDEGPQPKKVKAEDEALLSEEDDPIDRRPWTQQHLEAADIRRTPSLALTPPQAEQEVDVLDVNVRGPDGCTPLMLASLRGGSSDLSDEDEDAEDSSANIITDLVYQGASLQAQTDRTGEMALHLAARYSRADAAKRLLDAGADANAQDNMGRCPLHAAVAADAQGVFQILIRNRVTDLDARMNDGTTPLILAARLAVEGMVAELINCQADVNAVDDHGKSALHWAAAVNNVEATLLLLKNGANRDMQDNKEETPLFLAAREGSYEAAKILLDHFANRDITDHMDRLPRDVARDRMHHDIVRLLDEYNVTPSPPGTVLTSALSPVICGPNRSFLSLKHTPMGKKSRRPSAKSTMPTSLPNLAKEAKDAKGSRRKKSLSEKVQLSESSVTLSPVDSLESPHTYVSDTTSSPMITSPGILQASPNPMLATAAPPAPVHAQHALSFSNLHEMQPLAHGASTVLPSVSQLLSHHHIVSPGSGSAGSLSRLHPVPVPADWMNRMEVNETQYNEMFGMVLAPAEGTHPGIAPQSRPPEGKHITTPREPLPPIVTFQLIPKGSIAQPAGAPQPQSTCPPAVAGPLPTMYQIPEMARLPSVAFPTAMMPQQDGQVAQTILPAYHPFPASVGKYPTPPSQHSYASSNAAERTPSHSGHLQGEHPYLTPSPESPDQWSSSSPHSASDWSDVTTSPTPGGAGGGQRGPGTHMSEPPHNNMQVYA

[6] = biological target: Pro-neuregulin-1, membrane-bound isoform (Homo sapiens) (UniProt Q02297); assay: NRG1 binders on small-molecule microarrays, primary screen, psychiatric disease protein project, biochemical, small-molecule microarray, fluorescence 635/667 (AID 1075); settings: NRG1 binding, 635 nm fluorescence, higher = more signal;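 note: score combines 667 nm spot fluorescence with signal to noise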
Chain of Pro-neuregulin-1, membrane-bound isoform (Homo sapiens) (Q02297 whole entry, looked up, the tested form may be a part, canonical isoform): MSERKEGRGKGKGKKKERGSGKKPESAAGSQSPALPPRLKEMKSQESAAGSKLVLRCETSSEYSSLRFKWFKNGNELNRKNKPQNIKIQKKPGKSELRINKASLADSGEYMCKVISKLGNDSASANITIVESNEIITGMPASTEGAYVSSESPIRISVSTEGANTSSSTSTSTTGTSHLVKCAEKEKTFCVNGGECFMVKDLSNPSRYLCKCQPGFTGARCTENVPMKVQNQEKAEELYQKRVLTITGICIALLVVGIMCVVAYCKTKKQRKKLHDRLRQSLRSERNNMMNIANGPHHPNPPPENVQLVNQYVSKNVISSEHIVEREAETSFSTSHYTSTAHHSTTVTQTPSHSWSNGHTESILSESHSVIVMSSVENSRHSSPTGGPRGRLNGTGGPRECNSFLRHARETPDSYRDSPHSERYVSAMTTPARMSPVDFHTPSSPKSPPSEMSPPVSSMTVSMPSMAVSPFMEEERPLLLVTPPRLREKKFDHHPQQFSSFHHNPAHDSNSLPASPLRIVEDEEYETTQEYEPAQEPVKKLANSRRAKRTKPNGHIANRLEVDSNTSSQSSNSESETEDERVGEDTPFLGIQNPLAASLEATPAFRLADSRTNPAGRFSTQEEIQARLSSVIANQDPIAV

[7] = test system: Neuregulin-1 EGF-like domain; assay: binders of neuregulin-1 EGF-like domain, primary screen, biochemical, small-molecule microarray, 635 nm fluorescence (AID 1081); settings: small-molecule microarray binding, higher = more signal;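 note: binding of the protein to compounds printed on small-molecule microarray slides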
[8] = FRG1 promoter luciferase signal modulators, primary screen, FRG1 inhibition for FSHD, cell-based, C2C12 myotubes, firefly/Renilla luciferase, luminescence (AID 1084); settings: higher = more signal, called active from +8 up or from −8 down
[9] = binders of probe aFST on microarray, primary screen, stem cell growth factor project, biochemical, small-molecule microarray, fluorescence 635/667 (AID 1086); settings: higher = more signal;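 note: score merges 667 nm fluorescence with signal-to-noise of each printed compound spot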
[10] = binders of probe aHhip on microarray, primary screen, stem cell growth factor project, biochemical, small-molecule microarray, fluorescence 635/667 (AID 1087); settings: higher = more signal;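 note: score merges spot fluorescence at 667nm with spot signal to noise ratio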
[11] = test system: PRMT1 (protein arginine N-methyltransferase 1); assay: PRMT1 binders on small-molecule microarrays, primary screen, biochemical, small-molecule microarray, 635 nm fluorescence (AID 1088); settings: small-molecule microarray binding, higher = more signal;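 note: binding of Prmt1 protein to compounds spotted on small-molecule microarray slides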
[12] = yeast growth modulation, basal conditions, primary screen, YJM789 clinical isolate, OD600, 24 h (AID 1089);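 note: growth of clinical yeast isolate S. cerevisiae YJM 789 seeded 1000 cells per well; test concentration not given here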; settings: S. cerevisiae YJM789 growth, higher = more signal, called active from +8 up or from −8 down
[13] = fission yeast growth modulation, primary screen, strain 972, OD600, 24 h, no modulator (AID 1090);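 note: basal condition with compound alone and no growth modifier present; test concentration not given here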; settings: S. pombe 972 growth, higher = more signal, called active from +8 up or from −8 down
[14] = S. cerevisiae growth modulation with rapamycin, primary screen, strain BY4716, OD600, 96 h (AID 1091); settings: higher = more signal, called active from +8 up or from −8 down; note: test concentration not given here
[15] = biological target: Torsin-1A-interacting protein 2 (Homo sapiens) (UniProt Q8NFQ8); assay: LULL1 binders on small-molecule microarray, primary screen, cell lysate, human LULL1 lysate, 635/667 nm fluorescence (AID 1092); settings: hLULL1 lysate binding, 635 nm fluorescence, higher = more signal;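 note: probe is lysate of COS7 cells overexpressing human LULL1; score merges per-feature 667 nm fluorescence with signal-to-noise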
Chain of Torsin-1A-interacting protein 2 (Homo sapiens) (Q8NFQ8 whole entry, looked up): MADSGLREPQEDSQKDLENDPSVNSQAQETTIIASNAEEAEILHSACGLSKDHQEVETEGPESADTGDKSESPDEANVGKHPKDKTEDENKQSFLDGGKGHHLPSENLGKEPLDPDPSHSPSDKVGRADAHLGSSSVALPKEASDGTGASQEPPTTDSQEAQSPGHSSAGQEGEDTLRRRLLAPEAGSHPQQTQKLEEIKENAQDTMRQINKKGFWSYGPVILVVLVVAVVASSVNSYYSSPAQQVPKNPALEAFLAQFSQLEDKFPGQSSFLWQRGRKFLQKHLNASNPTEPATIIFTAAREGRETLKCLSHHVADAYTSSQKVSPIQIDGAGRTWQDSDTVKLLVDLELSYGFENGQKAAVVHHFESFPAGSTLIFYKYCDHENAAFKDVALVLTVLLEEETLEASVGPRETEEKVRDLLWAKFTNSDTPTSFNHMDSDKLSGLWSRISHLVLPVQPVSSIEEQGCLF

[16] = E. coli growth modulation, two-sided OD650, primary screen, E. coli filamentation project, strain DRC41, 24 h (AID 1093); settings: OD650, 24 h, higher = more signal, called active from +8 up or from −8 down;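 note: MC1000 strain lacking acrAB efflux and sulA so SOS filamentation is blocked; test concentration not given here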
[17] = small-molecule microarray binders of probe aLefty2, primary screen, biochemical, biotinylated probe, 635/667 nm fluorescence (AID 1094); settings: higher = more signal;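 note: score merges spot fluorescence near 667 nm with spot signal-to-noise ratio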
[18] = test system: Noggin (protein binding on small-molecule microarray); assay: Noggin binders on small-molecule microarray, primary screen, biochemical, 635/667 nm fluorescence (AID 1095); settings: 635 nm fluorescence, higher = more signal;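 note: score merges 667 nm feature fluorescence with signal to noise over triplicate slides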
[19] = biological target: Neurogenic locus notch homolog protein 3 (Homo sapiens) (UniProt Q9UM47); assay: NOTCH3 binders on small-molecule microarray, primary screen, biochemical, 635/667 nm fluorescence (AID 1096); settings: NOTCH3 binding, 635 nm fluorescence, higher = more signal
[20] = small-molecule microarray binders of probe aEGFR, primary screen, biochemical, biotinylated probe, 635/667 nm fluorescence (AID 1097); settings: higher = more signal;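 note: probe is a biotinylated anti-EGFR antibody binding compounds printed on slides; score combines fluorescence near 667 nm and signal to noise of each spot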

| Structure (SMILES) | composite z-score [1] | composite z-score [2] | composite z-score [3] | composite z-score [4] | composite z-score [5] | composite z-score [6] | composite z-score [7] | z-score [8] | composite z-score [9] | composite z-score [10] | composite z-score [11] | z-score [12] | z-score [13] | z-score [14] | composite z-score [15] | z-score [16] | composite z-score [17] | composite z-score [18] | composite z-score [19] | composite z-score [20] |
| --- | --- | --- | --- | --- | --- | --- | --- | --- | --- | --- | --- | --- | --- | --- | --- | --- | --- | --- | --- | --- |
| CCOC(=O)C[C@H]1[C@H](OC(=O)c2cc3ccccc3oc2=O)[C@@H](NC(=O)c2ccc3ccccc3c2)c2cc(OCCCO)ccc2N1C(=O)c1ccc2ccccc2n1 | -0.522 | 0.128 | -0.0336 | 1.11 | 1.09 | 0.384 | 1.03 | -0.881 (inactive) | 0.518 | -0.0994 | 0.154 | -0.653 (inactive) | -0.777 (inactive) | -0.31 (inactive) | 0.868 | 2.45 (inactive) | -0.225 | 0.956 | 1.03 | 0.0768 |
| CCCC=C(CCC)[C@@H](NC(=O)c1ccc(C(F)(F)F)cc1)c1ccccc1 | -0.0795 | 0.333 | -0.0483 | -0.195 | 0.237 | -0.256 | 0.113 | 2.78 (inactive) | 0.587 | -0.0296 | 0.626 | 0.562 (inactive) | -0.502 (inactive) | 1.62 (inactive) | 2.03 | -0.773 (inactive) | -0.0038 | -0.0491 | 0.417 | -0.0565 |
| O=C(NCc1ccccc1)[C@@]1(CCS(=O)(=O)c2ccccc2)COC(c2ccc(OCCCO)cc2)=N1 | 0.971 | 0.985 | 0.0025 | 0.382 | 1.17 | 2.16 | 1.18 | -4.58 (inactive) | 0.662 | -0.15 | 1.53 | -0.53 (inactive) | -0.111 (inactive) | 31.5 (active) | 3.6 | 2.12 (inactive) | 0.167 | 0.16 | 1.13 | 0.0033 |
| Cc1ccc([C@@H]2CC=C(C(=O)O)[C@H](c3ccccc3)N2S(=O)(=O)c2ccc(C)cc2)cc1 | 0.65 | 0.436 | 0.358 | 1.02 | 1.49 | 1.82 | 1.35 | -3.57 (inactive) | 0.549 | 0.0623 | 1.55 | -0.0782 (inactive) | -0.249 (inactive) | -0.269 (inactive) | 3.24 | -1.25 (inactive) | 0.755 | -0.971 | 0.673 | 0.0582 |
| O=C1C2C=CC(C(O)C(c3ccccc3)c3ccccc3)N(Nc3ccc([N+](=O)[O-])cc3)C2C(=O)N1c1ccccc1 (stereo not given) | 0.141 | 0.311 | 0.138 | 1.16 | 1.64 | 1.84 | 1.27 | 0.117 (inactive) | 1.37 | -0.0994 | 1.38 | 0.384 (inactive) | 1.86 (inactive) | 2.85 (inactive) | 3.67 | -0.07 (inactive) | 0.109 | -0.181 | 1.07 | 0.121 |
